This is an account of results in PubChem BioAssay AID488969 (Vanderbilt High Throughput Screening Facility, 2010).

The full ranking holds about 110,000 compounds; the median of “z-score” is about -0.1, and the highest 2% start at about 2. The list comes from a sample in which the highest values are over-represented; it also holds similar structures and randomly drawn compounds. Activity calls are given as the source filed them.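 The calls were made as follows: active = z-score in the third read window above 3 or below -3; inactive = the rest.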

This experiment deals with Metabotropic glutamate receptor 8 (Rattus norvegicus) (UniProt P70579). Briefly: mGluR8 Gi/Go-coupled signaling modulation – cell-based, rat, thallium flux, HTS, primary screen (AID 488969). As to conditions: HEK293 rat mGluR8, GIRK (G protein-gated inwardly rectifying potassium channel) thallium flux, FluoZin2; at 10 µM; stronger effect = higher value; submaximal glutamate (EC20) added with thallium.
Chain of Metabotropic glutamate receptor 8 (Rattus norvegicus) (P70579 whole entry, looked up): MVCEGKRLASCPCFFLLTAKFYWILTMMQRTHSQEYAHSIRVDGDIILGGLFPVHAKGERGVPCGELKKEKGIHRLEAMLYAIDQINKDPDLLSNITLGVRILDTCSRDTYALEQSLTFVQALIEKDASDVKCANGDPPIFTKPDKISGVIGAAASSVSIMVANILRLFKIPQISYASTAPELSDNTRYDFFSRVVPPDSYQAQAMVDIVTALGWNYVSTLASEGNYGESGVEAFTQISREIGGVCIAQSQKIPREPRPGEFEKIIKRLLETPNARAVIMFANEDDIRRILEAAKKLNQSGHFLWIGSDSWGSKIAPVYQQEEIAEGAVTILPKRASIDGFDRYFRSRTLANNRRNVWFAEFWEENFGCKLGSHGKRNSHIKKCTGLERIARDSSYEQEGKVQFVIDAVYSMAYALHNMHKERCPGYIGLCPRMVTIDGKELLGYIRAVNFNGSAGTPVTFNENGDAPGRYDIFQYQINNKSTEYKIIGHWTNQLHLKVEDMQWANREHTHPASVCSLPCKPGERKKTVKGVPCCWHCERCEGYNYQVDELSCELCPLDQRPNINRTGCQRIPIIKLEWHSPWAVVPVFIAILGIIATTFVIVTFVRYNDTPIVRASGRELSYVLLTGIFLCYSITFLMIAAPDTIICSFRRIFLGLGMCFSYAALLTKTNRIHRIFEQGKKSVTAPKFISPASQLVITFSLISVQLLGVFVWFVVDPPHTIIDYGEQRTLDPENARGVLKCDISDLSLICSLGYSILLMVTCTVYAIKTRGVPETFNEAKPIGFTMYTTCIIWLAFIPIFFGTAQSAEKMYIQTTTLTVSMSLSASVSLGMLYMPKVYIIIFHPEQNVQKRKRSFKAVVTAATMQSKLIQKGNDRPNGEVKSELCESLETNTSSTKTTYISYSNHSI
Take `CCc1nc2ccccc2n1Cc1ccccc1OC`: the z-score was -0.822.

Turning to `Cc1c(NC(=O)CCC(=O)N2CCCCC2)c(=O)n(-c2ccccc2)n1C`, the z-score was -0.244.

Molecule `COc1cccc(/C(O)=C2/C(=O)C(=O)N(Cc3ccco3)C2c2ccncc2)c1` (stereo not drawn) came in with a z-score of -0.192.

Regarding `Cc1ccc(S(=O)(=O)N2CCC(C(=O)NC3CCCCCC3)CC2)cc1`, the z-score was -0.0732.

`O=C(NCc1ccco1)c1ccc(S(=O)(=O)c2cccc(S(=O)(=O)N3CCOCC3)c2)cc1` gave a z-score of 0.0723.

As to `Cc1ccsc1/C=N/n1c(C2CCCCC2)n[nH]c1=S`, the z-score was 0.383.

In the case of `C[N+]1=C(/C=C/Nc2ccccc2Cl)C(C)(C)c2ccccc21`, the z-score is 0.3.

In the case of `O=C(c1ccco1)N1CCN(S(=O)(=O)c2ccc(S(=O)(=O)NC3CC3)cc2)CC1`, the z-score is -0.31.

As to `O=C1c2ccccc2CN1CCNS(=O)(=O)c1ccc(Cl)cc1`, the z-score was -0.0894.

`CCOc1ccc(C(C)=O)cc1N1C(=O)C2C3C=CC(O3)C2C1=O` (stereo not drawn): the z-score is -0.01.

In turn, `CCCCOc1ccc(S(=O)(=O)NCc2csc(C)n2)cc1` came in with a z-score of -1.17.

`CC1CCc2c(sc(NC(=O)CN3CCN(C(=O)c4ccco4)CC3)c2C#N)C1` (stereo not drawn) gave a z-score of 0.101.

As for `CCCCn1c(SCc2nc(N)nc(Nc3ccccc3C)n2)nc2ccccc2c1=O`, the z-score was 3.44 (active).

`COCCCNCCCCOc1cccc(Br)c1` registered a z-score of 0.266.

The molecule `Cc1cccc(-n2c(C)nc3sccc3c2=O)c1` had a z-score of 1.99.

Consider `COc1ccc(C(=O)N2CCN(C3CCC(c4ccccc4)CC3)CC2)cc1OC` (stereo not drawn), for which the z-score was -1.61.

As to `S=c1[nH]nc(-c2ccco2)n1/N=C/c1cccs1`, the z-score came to -0.0217.

With `CCN(CC)S(=O)(=O)c1ccc(NC(=O)c2ccc(NS(C)(=O)=O)cc2)cc1`, the z-score was 1.67.

For `Cn1c(=O)c2c(nc(CN3CCc4ccccc4C3)n2Cc2ccccc2)n(C)c1=O`, the z-score was -0.932.

As to `CC(C)C(=O)OCC(=O)Nc1ccc(N=Nc2ccccc2)cc1`, the z-score is 10.5 (active).

Consider `CCn1c(SCC(=O)NCCc2ccc(Cl)cc2)nnc1-c1cccs1`, for which the z-score is -0.84.

For the molecule `COc1cc(S(=O)(=O)N2CCOCC2)ccc1NC(=O)COC(=O)CC12CC3CC(CC(C3)C1)C2`, the z-score is 0.016.

With `NC(=O)c1cccnc1Nc1ccccc1Cl`, the z-score was -0.423.

With `COC(=O)c1ccc(COC(=O)c2ccc(SC)cc2OC)cc1`, the z-score was found to be -0.178.

In turn, `NC(=O)C(Cc1ccccc1)NS(=O)(=O)c1ccc(N2CCCC2=O)cc1` (stereo not drawn) yielded a z-score of 0.443.

As for `Clc1ccc2c(N3CCCC3)ccnc2c1`, the z-score amounted to 2.36.

Consider `O=C(Cn1nnc(-c2ccccc2F)n1)Nc1cccc2ncccc12`, for which the z-score was found to be 2.27.

For the molecule `CCCCCCCCCCn1c2c(c(=N)c3c1CCC3)CCC2`, the z-score is 0.554.

`Fc1ccccc1CSc1nc2ccccc2[nH]1` yielded a z-score of 0.129.

Turning to `O=C(O)CCC(=O)N1N=C(c2c(-c3ccccc3)c3cc(Cl)ccc3[nH]c2=O)CC1c1ccco1` (stereo not drawn), the z-score was -0.219.

As to `Cc1ccc(C)c(N2CCN(C(=O)c3csc(C)c3C)CC2)c1`, the z-score is 0.0161.

Consider `COc1cccc(CNCCc2c[nH]c3ccccc23)c1OCc1ccc(F)cc1`, for which the z-score is 2.04.

Molecule `COc1ccc(C(=O)COc2ccc(NC(C)=O)cc2)cc1` showed a z-score of -0.0378.

Consider `CC(C)(C)C1CC=C2C(C#N)=C(N)C(C#N)(C#N)C(c3cccs3)C2C1` (stereo not drawn), for which the z-score is 0.0392.

In turn, `COc1ccccc1NC(=O)N(Cc1ccco1)Cc1cc2ccc(C)c(C)c2[nH]c1=O` came in with a z-score of -1.77.

Turning to `O=c1c2ccc(Cl)cc2[nH]c(=S)n1CCC1=CCCCC1`, the z-score is 5.05 (active).

Regarding `COc1ccc2c(CC(=O)NC3CCCc4ccccc43)coc2c1` (stereo not drawn), the z-score was -0.484.

As to `CCOC(=O)c1ccc(N2C(=O)C3ON(c4ccccc4)C(c4ccco4)C3C2=O)cc1` (stereo not drawn), the z-score is -0.354.

As to `CCOC(=O)Nc1ccc([N+](=O)[O-])cc1C`, the z-score is 0.0184.

Consider `O=C(CSc1ncnc2ccccc12)N1CCN(c2ccccc2)CC1`, for which the z-score was -0.0217.

In turn, `CCOC(=O)C1CCCN(C(=O)CSCc2ccccc2)C1` (stereo not drawn) displayed a z-score of -1.22.

As for `CCOC(=O)C1=C(C)Nc2nc3ccccc3n2C1c1ccccc1` (stereo not drawn), the z-score was 0.0404.

`O=C(CNC1CCCCCC1)Nc1ccc(N2CCCC2)cc1`: the z-score came to 2.66.

Turning to `Cc1ccc2c(CC(=O)NC3CCCc4ccccc43)coc2c1` (stereo not drawn), the z-score is 4.11 (active).

On to `CC(=O)c1cccc(NC(=O)Cn2cc3c(n2)CCCC3)c1`, for which the z-score was -0.279.

As for `Cc1nc2oc3ccccc3c(=O)c2c(=O)n1Cc1ccccc1`, the z-score is 1.14.

Consider `CC(=O)N(c1ccccc1)c1nc(C)cc(C)c1C#N`, for which the z-score is -0.111.

`COc1cc(NC(=O)c2ccc(COCC(F)(F)F)o2)cc(OC)c1OC` yielded a z-score of 2.1.

In the case of `Nc1n[nH]c(-c2ccccc2)n1`, the z-score was 0.189.

As to `Cc1[nH]nc2c1C(c1ccccc1F)NC2=O` (stereo not drawn), the z-score worked out at 2.74.

For the molecule `COCCCNCC1C(Oc2ccc(Cl)cc2)C(=O)N1c1ccccc1C` (stereo not drawn), the z-score was 0.258.

For `O=C(c1cnn2c(C(F)(F)F)cc(-c3ccco3)nc12)N1CCCc2ccccc21`, the z-score was -0.976.

Regarding `CC(=N\Nc1ccc(Cl)cc1)/C(=N/O)C(=O)Nc1ccccc1`, the z-score is 0.0464.

In the case of `Cn1c2ccccc2c(=O)c2c(=O)n(-c3ccccc3)c(C3CCCCC3)nc21`, the z-score stood at -1.31.

In turn, `O=C(O)CCn1c(SCc2ccccc2)nc2ccccc21` registered a z-score of -0.0963.

On to `Cc1c(C(=O)O)[nH]c2c1C(=O)CC(c1ccc(Cl)cc1)C2` (stereo not drawn), for which the z-score is 5.28 (active).

As to `O=C(NC(=S)Nc1ccc2c(c1)OCO2)c1ccc(Cl)cc1`, the z-score amounted to 0.837.

Turning to `CCOc1ccc(C(C)=O)cc1COC(=O)C1=COCCO1`, the z-score was found to be -1.15.

On to `CCOC(=O)/C(=C/c1ccc(Cl)cc1)NC(=O)c1ccco1`, for which the z-score is -0.468.

On to `O=C(Nc1ccccc1)C(Cc1cccs1)c1nn[nH]n1` (stereo not drawn), for which the z-score was 0.0119.

Turning to `CN1/C(=C/C(=O)c2ccc(Cl)cc2)Sc2cc3c(cc21)OCO3`, the z-score is -1.93.

As to `CC(C)c1ccc(-n2cccc2/C=C2/C(=N)N3C=CSC3=NC2=O)cc1`, the z-score is 2.17.

Molecule `O=C(OCc1ccccc1)C1=[N+]([O-])OC(C(=O)OCc2ccccc2)C1c1c[nH]c2ccccc12` (stereo not drawn) returned a z-score of -0.556.

For the molecule `Cc1sc2nc(C3CC3)nc(SCC(=O)N3c4ccccc4CC3C)c2c1C` (stereo not drawn), the z-score is -0.291.

In turn, `O=C(NCC(=O)N(c1ccccc1)C(C(=O)NC1CCCC1)c1ccncc1)c1ccco1` (stereo not drawn) yielded a z-score of -0.115.

Take `CC(=O)Nc1cccc(C(=O)/C=C/c2ccc(/C=C/C(=O)c3cccc(NC(C)=O)c3)cc2)c1`: the z-score is 0.033.

`COc1ccc(C)cc1NC(=O)c1ccccc1NS(=O)(=O)c1cccc2cccnc12` yielded a z-score of 2.02.

For the molecule `CCCN(CCC)C(=S)NC(=O)c1ccc(-c2ccccc2)cc1`, the z-score was -0.959.

As to `CCCSc1nnc(-c2c[nH]c3ccccc23)n1C`, the z-score was 0.341.

As for `CCOC(=O)c1csc(NC(=O)CSc2nnnn2-c2ccc(OC)cc2)n1`, the z-score is 0.0329.

In the case of `CCc1cccc(NC(=O)NC2CCCCC2)c1`, the z-score was 4.38 (active).

As for `Cn1c(=O)oc2cc(S(=O)(=O)NCCN3CCN(c4ccccc4F)CC3)ccc21`, the z-score was determined as -0.14.

Take `Cc1nn(-c2ccc(C(=O)O)cc2)c(C)c1Oc1ccccc1O`: the z-score was -0.318.

`O=C(c1ccc(Cl)c(S(=O)(=O)N2CCc3ccccc3C2)c1)N1CCN(c2ccccc2)CC1` gave a z-score of -0.0565.

Consider `COc1ccc(OCC(=O)NNC(=O)C(=O)Nc2ccc(C)cc2)cc1`, for which the z-score was determined as 2.73.

Regarding `Cc1ccc(/C=C/C(=O)C2C(=O)c3ccccc3C2=O)cc1`, the z-score is 0.871.

`O=C(/C=C/c1ccccc1)NC(NC(=S)Nc1ccc(Cl)cc1Cl)C(Cl)(Cl)Cl` (stereo not drawn): the z-score was 0.717.

For the molecule `COc1ccc(OC)c(NC(=O)C2CCCCC2)c1`, the z-score is -0.385.

On to `Cc1ccc(S(=O)(=O)N(C)C)cc1NC(=O)CCNC(=O)c1ccccc1Cl`, for which the z-score is -0.212.

In the case of `CC(C)CNC(=S)NC(=O)c1ccccc1Cl`, the z-score was 8.99 (active).

In turn, `Cc1cc([N+](=O)[O-])cc(C)c1OCC(=O)N/N=C/c1ccc(OC(=O)c2ccccc2Br)cc1` returned a z-score of 2.41.

For the molecule `CCOC(=O)c1ccc2nc(NC(=O)c3ccco3)sc2c1`, the z-score is -0.0743.

Molecule `Cc1cc(C)nc(/N=C(\N)Nc2ccc(F)c([N+](=O)[O-])c2)n1` showed a z-score of -0.14.

As for `c1ccc2sc(C3CCN(Cc4nnnn4Cc4ccc5c(c4)OCO5)CC3)nc2c1`, the z-score is 0.227.

On to `Cc1cccc(C(=O)N2c3ccccc3C(=O)OC2c2ccc3c(c2)OCO3)c1` (stereo not drawn), for which the z-score is -0.842.

In the case of `Cc1ccc(C(C#N)c2ccc3c(C(F)(F)F)cc(C(F)(F)F)nc3n2)cc1` (stereo not drawn), the z-score amounted to 1.26.

Turning to `Cn1c(=O)oc2cc(S(=O)(=O)N3CCC(C(=O)NCc4cccs4)CC3)ccc21`, the z-score was 0.158.

`Cc1ccc(NC(=O)CSCCc2ccccn2)nc1` yielded a z-score of 0.022.

Regarding `O=C(CN1C(=O)CCS(=O)(=O)c2ccccc21)Nc1cccc(F)c1`, the z-score is -0.608.

As for `Cc1cccnc1NC(=S)NC(=O)c1cccs1`, the z-score was 0.0645.

In the case of `CNC(=O)CSc1nc2c(c(=O)n(C)c(=O)n2C)n1Cc1ccc(C)cc1`, the z-score stood at 2.07.

As for `COc1cc(C)c(NC(=S)Nc2cccc(Cl)c2)cc1OC`, the z-score is 0.0992.

`COc1cc(CNC2CCCC2)cc(Cl)c1OCc1ccccc1Cl`: the z-score is 0.0424.

In turn, `COc1ccccc1N1C(N)=NC(N)=NC1(C)C` displayed a z-score of -0.0746.

On to `Cc1c(NC(=O)C(=O)/C=C(\O)c2ccc(Br)cc2)c(=O)n(-c2ccccc2)n1C`, for which the z-score turned out to be -0.237.

The molecule `O=C(NNC(=O)c1sc2cccc(Cl)c2c1Cl)Nc1ccccc1` had a z-score of -0.00877.

For `O=C(CSCc1ccc(F)cc1)Nc1ccccc1`, the z-score is 0.0848.

As for `O=C(C1CC(c2ccc(F)cc2)=NO1)N1CCCCC1` (stereo not drawn), the z-score is -0.0299.

Turning to `O=C(CSc1ccccc1)Nc1ccc(N2CCOCC2)cc1`, the z-score was 0.00596.

With `O=C(COc1ccc(C(=S)N2CCOCC2)cc1)N1CCCC1`, the z-score is -0.301.

Consider `CCOC(=O)c1ccc(NC(=O)CN2C(=O)CNC2=O)cc1`, for which the z-score is -0.263.

Take `CCCCn1c(-c2csc(C(C)C)c2)n[nH]c1=S`: the z-score was 6.36 (active).

As for `Cc1noc(C)c1C(=O)N1CCN(CCc2ccccc2)CC1`, the z-score is -0.189.
